# Tests used:
# [1] = system: H1975; assay: area under confluence curve of osimertinib + compound combination regimen (DTP regrowth); compare to osimertinib-only DTP control AUC of the same experiment (AUC (confluence x time, arbitrary))
# Method in brief: (§1)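 Two schedules were compared in EGFR-mutant NSCLC lines. In one, the EGFR inhibitor and a fixed-dose test compound were given together up to the persister stage (10–21 days), followed by drug-free medium. In the other, the inhibitor alone came first and the test compound second. Prism calculated the area under the IncuCyte confluence–time curve, taking the median of triplicates where these were available.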
# [2] = system: HCC2279; assay: as above
# Method in brief: as §1
# [3] = system: HCC2935; assay: as above
# Method in brief: as §1
# [4] = system: HCC4006; assay: as above
# Method in brief: as §1
# [5] = system: HCC827; assay: as above
# Method in brief: as §1
# [6] = system: II-18; assay: as above
# Method in brief: as §1
# [7] = system: H1975; assay: area under confluence curve of compound monotherapy; compare to DMSO control AUC of the same experiment (AUC (confluence x time, arbitrary)); conditions: 100 nM
# Method in brief: (§2)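 EGFR-mutant adenocarcinoma lines (RPMI 1640, 10% FBS, 37 °C, 5% CO2) were seeded at 20,000–30,000 cells/well in 48-well plates and next day given test compound alone at one dose (highest with <50% parental inhibition, or 1 uM), refreshed after PBS washes every 3–4 days, then drug-free from DTP stage (10–21 days). IncuCyte confluence was tracked until EGFR-inhibitor-only wells regrew. Area under the confluence curve came from Prism (median of triplicates where run), beside same-experiment vehicle AUC.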
# [8] = system: HCC2279; assay: as above; conditions: 100 nM
# Method in brief: as §2
# [9] = system: HCC2935; assay: as above; conditions: 100 nM
# Method in brief: as §2
# [10] = system: HCC4006; assay: as above; conditions: 100 nM
# Method in brief: as §2
# [11] = system: HCC827; assay: as above; conditions: 100 nM
# Method in brief: as §2
# [12] = system: II-18; assay: as above
# Method in brief: as §2
compound,measurement,setting,value
COc1nnc2ccc(N3CCC(c4ccc(OCCN5CCN(C)C(=O)[C@H]5C)cc4)CC3)nn12 + C=CC(=O)Nc1cc(Nc2nccc(-c3cn(C)c4ccccc34)n2)c(OC)cc1N(C)CCN(C)C [osimertinib],area under confluence curve,"[1]; test compound dose 300 nM, dosing schedule: sequential, osimertinib-only DTP control AUC in same experiment: 12533, DMSO control AUC in same experiment: 14522",3520
same,area under confluence curve,"[1]; test compound dose 300 nM, dosing schedule: upfront, osimertinib-only DTP control AUC in same experiment: 18969, DMSO control AUC in same experiment: 14522",15900
same,area under confluence curve,"[2]; test compound dose 300 nM, dosing schedule: sequential, osimertinib-only DTP control AUC in same experiment: 5698, DMSO control AUC in same experiment: 27284",2470
same,area under confluence curve,"[2]; test compound dose 300 nM, dosing schedule: upfront, osimertinib-only DTP control AUC in same experiment: 30623, DMSO control AUC in same experiment: 27284",13900
same,area under confluence curve,"[3]; test compound dose 300 nM, dosing schedule: sequential, osimertinib-only DTP control AUC in same experiment: 9121, DMSO control AUC in same experiment: 11459",2580
same,area under confluence curve,"[3]; test compound dose 300 nM, dosing schedule: upfront, osimertinib-only DTP control AUC in same experiment: 12748, DMSO control AUC in same experiment: 11459",4310
same,area under confluence curve,"[4]; test compound dose 30 nM, dosing schedule: sequential, osimertinib-only DTP control AUC in same experiment: 14882, DMSO control AUC in same experiment: 10921",6680
same,area under confluence curve,"[4]; test compound dose 30 nM, dosing schedule: upfront, osimertinib-only DTP control AUC in same experiment: 18913, DMSO control AUC in same experiment: 10921",5730
same,area under confluence curve,"[5]; test compound dose 300 nM, dosing schedule: sequential, osimertinib-only DTP control AUC in same experiment: 18675, DMSO control AUC in same experiment: 48895",4180
same,area under confluence curve,"[5]; test compound dose 300 nM, dosing schedule: upfront, osimertinib-only DTP control AUC in same experiment: 25542, DMSO control AUC in same experiment: 48895",12300
same,area under confluence curve,"[6]; test compound dose 30 nM, dosing schedule: sequential, osimertinib-only DTP control AUC in same experiment: 16416, DMSO control AUC in same experiment: 18996",4370
same,area under confluence curve,"[6]; test compound dose 30 nM, dosing schedule: upfront, osimertinib-only DTP control AUC in same experiment: 18996, DMSO control AUC in same experiment: 18996",14400
C[C@@]1(C(=O)Nc2ccc(F)nc2)CCCN1c1nc(Nc2cc(C3CC3)n[nH]2)c2cccn2n1,area under confluence curve,[7]; DMSO control AUC in same experiment: 16540,17600
same,area under confluence curve,[8]; DMSO control AUC in same experiment: 14404,15900
same,area under confluence curve,[9]; DMSO control AUC in same experiment: 19215,20700
same,area under confluence curve,[10]; DMSO control AUC in same experiment: 18415,20100
same,area under confluence curve,[11]; DMSO control AUC in same experiment: 21320,21300
same,area under confluence curve,"[12]; 100 nM, DMSO control AUC in same experiment: 11834",9980
CCN1CCN(Cc2ccc(Nc3ncc(F)c(-c4cc(F)c5nc(C)n(C(C)C)c5c4)n3)nc2)CC1 [Abemaciclib] + C=CC(=O)Nc1cc(Nc2nccc(-c3cn(C)c4ccccc34)n2)c(OC)cc1N(C)CCN(C)C [osimertinib],area under confluence curve,"[1]; test compound dose 100 nM, dosing schedule: sequential, osimertinib-only DTP control AUC in same experiment: 12533, DMSO control AUC in same experiment: 14522",8980
same,area under confluence curve,"[1]; test compound dose 100 nM, dosing schedule: upfront, osimertinib-only DTP control AUC in same experiment: 18969, DMSO control AUC in same experiment: 14522",5060
same,area under confluence curve,"[2]; test compound dose 100 nM, dosing schedule: sequential, osimertinib-only DTP control AUC in same experiment: 5698, DMSO control AUC in same experiment: 27284",4410
same,area under confluence curve,"[2]; test compound dose 100 nM, dosing schedule: upfront, osimertinib-only DTP control AUC in same experiment: 30623, DMSO control AUC in same experiment: 27284",12700
same,area under confluence curve,"[3]; test compound dose 100 nM, dosing schedule: sequential, osimertinib-only DTP control AUC in same experiment: 9121, DMSO control AUC in same experiment: 11459",4760
same,area under confluence curve,"[3]; test compound dose 100 nM, dosing schedule: upfront, osimertinib-only DTP control AUC in same experiment: 12748, DMSO control AUC in same experiment: 11459",9300
same,area under confluence curve,"[4]; test compound dose 100 nM, dosing schedule: sequential, osimertinib-only DTP control AUC in same experiment: 14882, DMSO control AUC in same experiment: 10921",8540
same,area under confluence curve,"[4]; test compound dose 100 nM, dosing schedule: upfront, osimertinib-only DTP control AUC in same experiment: 18913, DMSO control AUC in same experiment: 10921",4990
same,area under confluence curve,"[5]; test compound dose 100 nM, dosing schedule: sequential, osimertinib-only DTP control AUC in same experiment: 18675, DMSO control AUC in same experiment: 48895",6450
same,area under confluence curve,"[5]; test compound dose 100 nM, dosing schedule: upfront, osimertinib-only DTP control AUC in same experiment: 25542, DMSO control AUC in same experiment: 48895",7890
same,area under confluence curve,"[6]; test compound dose 100 nM, dosing schedule: sequential, osimertinib-only DTP control AUC in same experiment: 3520, DMSO control AUC in same experiment: 13556",1010
same,area under confluence curve,"[6]; test compound dose 100 nM, dosing schedule: upfront, osimertinib-only DTP control AUC in same experiment: 6532, DMSO control AUC in same experiment: 13556",2540
Cc1nc(Nc2ncc(C(=O)Nc3c(C)cccc3Cl)s2)cc(N2CCN(CCO)CC2)n1 [Dasatinib],area under confluence curve,[7]; DMSO control AUC in same experiment: 14522,4980
same,area under confluence curve,[8]; DMSO control AUC in same experiment: 29252,28300
same,area under confluence curve,[9]; DMSO control AUC in same experiment: 13875,10400
same,area under confluence curve,[10]; DMSO control AUC in same experiment: 16638,11900
same,area under confluence curve,[11]; DMSO control AUC in same experiment: 30859,25600
same,area under confluence curve,"[12]; 30 nM, DMSO control AUC in same experiment: 11408",10100
C[C@@H](Nc1cc(F)cc(F)c1)c1cc(C(=O)N(C)C)cc2c(=O)cc(N3CCOCC3)oc12 + C=CC(=O)Nc1cc(Nc2nccc(-c3cn(C)c4ccccc34)n2)c(OC)cc1N(C)CCN(C)C [osimertinib],area under confluence curve,"[1]; test compound dose 1000 nM, dosing schedule: sequential, osimertinib-only DTP control AUC in same experiment: 15943, DMSO control AUC in same experiment: 20657",8220
same,area under confluence curve,"[1]; test compound dose 1000 nM, dosing schedule: upfront, osimertinib-only DTP control AUC in same experiment: 27804, DMSO control AUC in same experiment: 20657",13700
same,area under confluence curve,"[2]; test compound dose 1000 nM, dosing schedule: sequential, osimertinib-only DTP control AUC in same experiment: 21824, DMSO control AUC in same experiment: 29252",8080
same,area under confluence curve,"[2]; test compound dose 1000 nM, dosing schedule: upfront, osimertinib-only DTP control AUC in same experiment: 43517, DMSO control AUC in same experiment: 29252",21600
same,area under confluence curve,"[3]; test compound dose 1000 nM, dosing schedule: sequential, osimertinib-only DTP control AUC in same experiment: 6271, DMSO control AUC in same experiment: 13875",5860
same,area under confluence curve,"[3]; test compound dose 1000 nM, dosing schedule: upfront, osimertinib-only DTP control AUC in same experiment: 10360, DMSO control AUC in same experiment: 13875",5800
same,area under confluence curve,"[4]; test compound dose 1000 nM, dosing schedule: sequential, osimertinib-only DTP control AUC in same experiment: 19238, DMSO control AUC in same experiment: 16638",10300
same,area under confluence curve,"[4]; test compound dose 1000 nM, dosing schedule: upfront, osimertinib-only DTP control AUC in same experiment: 21234, DMSO control AUC in same experiment: 16638",5440
same,area under confluence curve,"[5]; test compound dose 1000 nM, dosing schedule: sequential, osimertinib-only DTP control AUC in same experiment: 8266, DMSO control AUC in same experiment: 27404",3540
same,area under confluence curve,"[5]; test compound dose 1000 nM, dosing schedule: upfront, osimertinib-only DTP control AUC in same experiment: 13929, DMSO control AUC in same experiment: 27404",3910
same,area under confluence curve,"[6]; test compound dose 1000 nM, dosing schedule: sequential, osimertinib-only DTP control AUC in same experiment: 21014, DMSO control AUC in same experiment: 18482",12100
same,area under confluence curve,"[6]; test compound dose 1000 nM, dosing schedule: upfront, osimertinib-only DTP control AUC in same experiment: 27084, DMSO control AUC in same experiment: 18482",10200

# Reference: the supplement of paper PMC9794691
